Measured values as given in article PMC7862700, “An all-to-all approach to the identification of sequence-specific readers for epigenetic DNA modifications on cytosine”.

What was measured:
Assay in all cases: DAPPL (digital affinity profiling via proximity ligation, sequencing); 10 mM Tris-HCl pH 7.5, 50 mM NaCl, 1 mM DTT, 4% glycerol, room temperature, 30 min; GST-TFs on glutathione beads, 16-mer random dsDNA library, 0.1% formaldehyde crosslink after washing; high values mean tight binding
Conditions in all cases: protein: recombinant; tags: N-terminal GST; dsDNA, one strand shown
FLI1 = target: T1, FLI1 (Homo sapiens, UniProt Q01543 1-452)
T1 sequence: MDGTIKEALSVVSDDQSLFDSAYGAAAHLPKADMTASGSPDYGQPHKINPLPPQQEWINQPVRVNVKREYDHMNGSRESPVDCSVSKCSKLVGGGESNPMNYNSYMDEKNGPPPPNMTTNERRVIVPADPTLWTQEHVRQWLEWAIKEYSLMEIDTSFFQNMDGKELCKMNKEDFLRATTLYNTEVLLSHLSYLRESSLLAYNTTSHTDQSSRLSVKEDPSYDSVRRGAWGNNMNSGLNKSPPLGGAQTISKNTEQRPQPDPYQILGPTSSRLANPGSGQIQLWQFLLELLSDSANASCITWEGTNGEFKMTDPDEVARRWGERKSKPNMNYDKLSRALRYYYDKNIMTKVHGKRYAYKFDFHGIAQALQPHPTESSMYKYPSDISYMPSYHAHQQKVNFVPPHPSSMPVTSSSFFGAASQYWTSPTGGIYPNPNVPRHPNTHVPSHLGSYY
Summary of the method: (§1)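 Pools were built from human transcription factors expressed in yeast as GST fusions, captured on glutathione beads and DNA-barcoded, along with a tag-only sample. Incubation with 200 nmole of a 16-mer random double-stranded DNA library lasted 30 min at room temperature in Tris/NaCl/DTT/glycerol buffer, and was followed by washing, 0.1% formaldehyde crosslinking, proximity ligation, PCR amplification and Illumina NextSeq500 sequencing. Binding signal is the quotient of each hexamer's read frequency for a factor and its frequency for the tag-only sample.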

ELK1 = target: T2, ELK1 (Homo sapiens, UniProt P19419 1-428)
T2 sequence: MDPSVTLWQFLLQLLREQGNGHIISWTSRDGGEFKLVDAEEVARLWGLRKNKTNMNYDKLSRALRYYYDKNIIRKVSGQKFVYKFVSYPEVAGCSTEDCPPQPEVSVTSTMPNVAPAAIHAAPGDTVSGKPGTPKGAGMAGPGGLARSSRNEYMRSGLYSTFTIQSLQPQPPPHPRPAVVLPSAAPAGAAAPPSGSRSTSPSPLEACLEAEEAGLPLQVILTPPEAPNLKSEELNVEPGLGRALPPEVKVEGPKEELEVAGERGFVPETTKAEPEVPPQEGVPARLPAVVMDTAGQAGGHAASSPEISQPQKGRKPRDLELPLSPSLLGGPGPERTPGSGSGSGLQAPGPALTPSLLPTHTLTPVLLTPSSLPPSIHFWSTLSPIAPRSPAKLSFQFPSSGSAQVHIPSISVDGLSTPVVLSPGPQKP
Summary of the method: as §1

GABPA = target: T3, GABPA (Homo sapiens, UniProt Q06546 1-454)
T3 sequence: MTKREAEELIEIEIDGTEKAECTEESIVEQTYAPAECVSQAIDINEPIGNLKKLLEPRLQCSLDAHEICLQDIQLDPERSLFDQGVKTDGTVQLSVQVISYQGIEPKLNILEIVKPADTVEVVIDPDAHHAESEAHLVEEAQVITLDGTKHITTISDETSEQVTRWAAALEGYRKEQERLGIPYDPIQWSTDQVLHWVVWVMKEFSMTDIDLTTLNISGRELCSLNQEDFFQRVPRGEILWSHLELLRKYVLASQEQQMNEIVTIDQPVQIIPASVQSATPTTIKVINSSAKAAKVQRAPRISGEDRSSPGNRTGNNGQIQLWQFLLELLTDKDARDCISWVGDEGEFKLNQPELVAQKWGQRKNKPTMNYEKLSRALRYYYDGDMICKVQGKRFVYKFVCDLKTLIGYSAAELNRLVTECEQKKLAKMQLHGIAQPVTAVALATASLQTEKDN
Summary of the method: as §1

ERG = target: T4, ERG (Homo sapiens, UniProt P11308 1-479)
T4 sequence: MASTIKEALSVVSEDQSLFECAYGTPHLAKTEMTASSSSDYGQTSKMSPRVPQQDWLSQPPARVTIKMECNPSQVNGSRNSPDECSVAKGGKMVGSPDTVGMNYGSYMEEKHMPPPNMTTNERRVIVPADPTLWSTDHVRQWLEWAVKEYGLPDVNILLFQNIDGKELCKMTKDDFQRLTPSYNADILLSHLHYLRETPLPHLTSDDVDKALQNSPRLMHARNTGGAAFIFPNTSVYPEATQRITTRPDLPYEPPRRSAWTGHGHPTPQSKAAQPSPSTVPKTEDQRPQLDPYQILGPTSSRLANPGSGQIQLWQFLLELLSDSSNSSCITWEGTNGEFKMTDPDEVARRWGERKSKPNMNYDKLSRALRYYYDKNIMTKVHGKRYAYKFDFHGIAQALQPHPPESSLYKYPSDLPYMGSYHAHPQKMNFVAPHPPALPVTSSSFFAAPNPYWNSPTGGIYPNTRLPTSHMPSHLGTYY
Summary of the method: as §1

ELF1 = ELF1 (Homo sapiens, UniProt P32519 1-619)
Summary of the method: as §1

EHF = target: T5, EHF (Homo sapiens, UniProt Q9NZC4 1-300)
T5 sequence: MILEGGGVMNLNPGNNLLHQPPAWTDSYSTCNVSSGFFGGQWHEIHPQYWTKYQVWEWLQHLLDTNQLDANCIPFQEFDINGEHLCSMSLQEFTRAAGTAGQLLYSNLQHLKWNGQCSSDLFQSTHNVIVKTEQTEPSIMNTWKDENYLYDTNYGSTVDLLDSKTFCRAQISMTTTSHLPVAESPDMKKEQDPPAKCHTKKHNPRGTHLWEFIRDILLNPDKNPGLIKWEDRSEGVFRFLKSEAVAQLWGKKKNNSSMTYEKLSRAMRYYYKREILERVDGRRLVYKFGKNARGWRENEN
Summary of the method: as §1

SPI1 = SPI1 (Homo sapiens, UniProt P17947 1-270)
Summary of the method: as §1

SPIB = SPIB (Homo sapiens, UniProt Q01892 1-262)
Summary of the method: as §1

ELK3 = target: T6, ELK3 (Homo sapiens, UniProt P41970 1-407)
T6 sequence: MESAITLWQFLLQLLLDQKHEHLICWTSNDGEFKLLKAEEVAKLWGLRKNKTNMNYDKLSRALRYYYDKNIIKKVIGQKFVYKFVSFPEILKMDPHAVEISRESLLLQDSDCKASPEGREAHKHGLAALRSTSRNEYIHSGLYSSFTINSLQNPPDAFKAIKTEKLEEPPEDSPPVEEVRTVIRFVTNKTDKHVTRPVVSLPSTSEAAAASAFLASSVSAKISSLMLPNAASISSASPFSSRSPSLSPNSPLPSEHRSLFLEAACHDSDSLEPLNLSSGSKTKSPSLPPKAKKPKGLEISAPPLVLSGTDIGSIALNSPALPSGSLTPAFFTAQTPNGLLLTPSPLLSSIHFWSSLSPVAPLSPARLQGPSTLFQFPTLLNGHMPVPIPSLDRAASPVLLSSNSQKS
Summary of the method: as §1

FEV = target: T7, FEV (Homo sapiens, UniProt Q99581 1-238)
T7 sequence: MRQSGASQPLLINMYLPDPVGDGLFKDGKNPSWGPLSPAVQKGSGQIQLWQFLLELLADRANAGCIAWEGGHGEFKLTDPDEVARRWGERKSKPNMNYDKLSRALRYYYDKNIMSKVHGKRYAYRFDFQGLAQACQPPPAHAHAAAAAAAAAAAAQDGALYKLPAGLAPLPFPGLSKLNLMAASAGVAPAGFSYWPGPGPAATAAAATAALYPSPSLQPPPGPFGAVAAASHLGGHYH
Summary of the method: as §1

ETV5 = ETV5 (Homo sapiens, UniProt P41161 1-510)
Summary of the method: as §1

SPIC = target: T8, SPIC (Homo sapiens, UniProt Q8N5J4 1-248)
T8 sequence: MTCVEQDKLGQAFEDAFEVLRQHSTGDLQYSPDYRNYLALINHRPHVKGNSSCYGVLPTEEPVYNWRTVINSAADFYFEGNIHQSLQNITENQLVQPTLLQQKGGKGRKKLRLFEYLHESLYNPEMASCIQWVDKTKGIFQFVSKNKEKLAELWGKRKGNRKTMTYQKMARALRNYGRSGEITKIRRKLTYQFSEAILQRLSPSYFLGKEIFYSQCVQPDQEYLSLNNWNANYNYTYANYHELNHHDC
Summary of the method: as §1

ELF4 = ELF4 (Homo sapiens, UniProt Q99607 1-663)
Summary of the method: as §1

ELK4 = target: T9, ELK4 (Homo sapiens, UniProt P28324-2 1-405)
T9 sequence: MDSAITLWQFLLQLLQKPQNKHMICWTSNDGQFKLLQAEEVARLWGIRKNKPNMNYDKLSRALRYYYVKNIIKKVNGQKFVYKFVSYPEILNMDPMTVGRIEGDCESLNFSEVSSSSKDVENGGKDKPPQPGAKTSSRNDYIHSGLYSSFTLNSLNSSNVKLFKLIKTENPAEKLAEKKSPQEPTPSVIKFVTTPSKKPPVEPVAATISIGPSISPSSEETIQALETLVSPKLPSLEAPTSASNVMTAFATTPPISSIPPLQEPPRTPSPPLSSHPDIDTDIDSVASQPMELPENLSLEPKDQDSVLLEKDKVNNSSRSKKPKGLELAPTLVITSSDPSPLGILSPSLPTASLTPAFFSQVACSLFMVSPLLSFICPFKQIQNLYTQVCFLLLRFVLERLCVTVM
Summary of the method: as §1

ETV2 = target: T10, ETV2 (Homo sapiens, UniProt O00321 1-342)
T10 sequence: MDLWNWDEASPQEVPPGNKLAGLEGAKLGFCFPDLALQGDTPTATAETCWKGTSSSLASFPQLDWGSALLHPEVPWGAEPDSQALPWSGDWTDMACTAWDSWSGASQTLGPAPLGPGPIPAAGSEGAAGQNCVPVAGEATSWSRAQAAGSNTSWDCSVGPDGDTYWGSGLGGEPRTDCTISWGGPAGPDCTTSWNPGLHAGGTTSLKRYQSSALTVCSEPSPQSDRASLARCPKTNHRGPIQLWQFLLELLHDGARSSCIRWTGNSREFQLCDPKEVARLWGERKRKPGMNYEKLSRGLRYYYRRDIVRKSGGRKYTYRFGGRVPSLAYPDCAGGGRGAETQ
Summary of the method: as §1

ELF3 = target: T11, ELF3 (Homo sapiens, UniProt P78545 1-371)
T11 sequence: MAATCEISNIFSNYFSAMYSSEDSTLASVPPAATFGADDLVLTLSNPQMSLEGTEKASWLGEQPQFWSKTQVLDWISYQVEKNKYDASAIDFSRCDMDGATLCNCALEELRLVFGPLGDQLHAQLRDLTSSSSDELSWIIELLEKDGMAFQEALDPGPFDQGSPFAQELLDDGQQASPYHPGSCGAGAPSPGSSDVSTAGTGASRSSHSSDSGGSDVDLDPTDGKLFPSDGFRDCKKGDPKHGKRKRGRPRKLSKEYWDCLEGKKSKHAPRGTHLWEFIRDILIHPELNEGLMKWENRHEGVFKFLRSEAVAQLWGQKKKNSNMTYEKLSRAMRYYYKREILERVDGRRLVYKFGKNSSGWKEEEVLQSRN
Summary of the method: as §1

ETV1 = ETV1 (Homo sapiens, UniProt P50549 1-477)
Summary of the method: as §1

Chain of ETV5 (P41161 whole entry): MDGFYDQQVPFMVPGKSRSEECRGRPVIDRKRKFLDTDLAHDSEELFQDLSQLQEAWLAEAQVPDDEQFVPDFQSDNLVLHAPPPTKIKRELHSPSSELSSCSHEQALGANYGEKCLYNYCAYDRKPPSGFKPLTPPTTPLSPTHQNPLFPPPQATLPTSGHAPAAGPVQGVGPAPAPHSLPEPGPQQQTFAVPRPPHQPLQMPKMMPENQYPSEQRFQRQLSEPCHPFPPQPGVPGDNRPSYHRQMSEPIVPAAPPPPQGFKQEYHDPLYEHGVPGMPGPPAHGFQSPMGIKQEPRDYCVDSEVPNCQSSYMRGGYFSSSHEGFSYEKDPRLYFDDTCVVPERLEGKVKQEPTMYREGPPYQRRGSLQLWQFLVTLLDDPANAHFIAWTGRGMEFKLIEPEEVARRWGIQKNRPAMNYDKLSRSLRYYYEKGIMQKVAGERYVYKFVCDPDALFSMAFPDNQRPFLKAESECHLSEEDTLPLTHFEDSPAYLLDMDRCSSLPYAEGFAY
Chain of SPIB (Q01892 whole entry): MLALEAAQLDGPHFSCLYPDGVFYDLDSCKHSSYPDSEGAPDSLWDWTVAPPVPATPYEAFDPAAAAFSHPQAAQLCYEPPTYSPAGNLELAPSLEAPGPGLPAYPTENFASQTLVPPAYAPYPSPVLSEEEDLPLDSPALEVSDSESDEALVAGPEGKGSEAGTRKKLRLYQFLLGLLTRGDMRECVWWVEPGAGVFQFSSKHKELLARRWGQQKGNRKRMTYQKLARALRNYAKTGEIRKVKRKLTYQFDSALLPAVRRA
Chain of ETV1 (P50549 whole entry): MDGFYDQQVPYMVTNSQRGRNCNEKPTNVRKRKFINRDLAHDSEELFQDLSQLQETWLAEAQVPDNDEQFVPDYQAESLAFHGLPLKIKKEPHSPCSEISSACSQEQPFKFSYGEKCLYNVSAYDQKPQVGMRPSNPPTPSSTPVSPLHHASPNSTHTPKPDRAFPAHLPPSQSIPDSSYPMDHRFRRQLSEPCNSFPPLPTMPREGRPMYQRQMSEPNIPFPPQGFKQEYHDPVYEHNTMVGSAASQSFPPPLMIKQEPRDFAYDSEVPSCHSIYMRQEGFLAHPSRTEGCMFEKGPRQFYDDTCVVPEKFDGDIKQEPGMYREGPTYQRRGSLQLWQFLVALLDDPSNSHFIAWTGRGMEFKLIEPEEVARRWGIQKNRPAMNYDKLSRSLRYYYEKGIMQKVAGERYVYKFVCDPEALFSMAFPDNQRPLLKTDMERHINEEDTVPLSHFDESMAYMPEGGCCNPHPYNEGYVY
Chain of ELF4 (Q99607 whole entry): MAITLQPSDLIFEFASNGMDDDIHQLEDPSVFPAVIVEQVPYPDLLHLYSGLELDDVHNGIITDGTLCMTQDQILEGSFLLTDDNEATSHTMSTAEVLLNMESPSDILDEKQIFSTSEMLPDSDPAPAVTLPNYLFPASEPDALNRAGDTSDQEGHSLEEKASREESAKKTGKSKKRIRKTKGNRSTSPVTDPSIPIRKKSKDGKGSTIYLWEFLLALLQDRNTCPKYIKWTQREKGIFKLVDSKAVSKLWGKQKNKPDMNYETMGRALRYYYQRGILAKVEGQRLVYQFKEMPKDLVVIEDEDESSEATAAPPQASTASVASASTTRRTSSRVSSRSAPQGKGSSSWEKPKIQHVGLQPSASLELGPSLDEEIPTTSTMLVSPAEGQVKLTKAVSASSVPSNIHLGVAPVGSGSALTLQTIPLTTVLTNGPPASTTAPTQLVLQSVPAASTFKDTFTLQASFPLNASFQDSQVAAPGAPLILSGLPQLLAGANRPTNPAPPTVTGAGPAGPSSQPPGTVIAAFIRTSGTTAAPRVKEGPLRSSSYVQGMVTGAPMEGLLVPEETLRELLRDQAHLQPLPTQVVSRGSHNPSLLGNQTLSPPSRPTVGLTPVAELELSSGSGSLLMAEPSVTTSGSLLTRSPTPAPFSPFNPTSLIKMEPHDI
Chain of ELF1 (P32519 whole entry): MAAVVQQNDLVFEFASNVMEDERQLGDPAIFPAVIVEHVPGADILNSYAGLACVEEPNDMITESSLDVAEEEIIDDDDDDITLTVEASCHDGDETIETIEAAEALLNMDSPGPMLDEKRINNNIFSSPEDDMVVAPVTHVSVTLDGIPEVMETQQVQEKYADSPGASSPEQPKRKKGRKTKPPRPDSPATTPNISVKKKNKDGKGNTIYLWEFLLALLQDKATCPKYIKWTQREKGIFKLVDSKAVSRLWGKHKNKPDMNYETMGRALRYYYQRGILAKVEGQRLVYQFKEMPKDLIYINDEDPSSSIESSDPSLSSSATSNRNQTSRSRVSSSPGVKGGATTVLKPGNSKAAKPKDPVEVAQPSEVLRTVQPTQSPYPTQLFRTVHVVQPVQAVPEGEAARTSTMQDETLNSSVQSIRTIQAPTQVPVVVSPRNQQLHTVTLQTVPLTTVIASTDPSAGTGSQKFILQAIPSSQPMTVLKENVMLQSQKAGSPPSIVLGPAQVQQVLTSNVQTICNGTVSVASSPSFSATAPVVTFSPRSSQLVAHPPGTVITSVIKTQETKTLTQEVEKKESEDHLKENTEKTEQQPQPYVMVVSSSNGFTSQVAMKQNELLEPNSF

CCCTGC was tested, and the binding signal (FLI1) was 1.11 fold enrichment (6-mer frequency, TF over GST control), the binding signal (ELK1) was 1.22 fold enrichment (6-mer frequency, TF over GST control) and the binding signal (GABPA) was 1.12 fold enrichment (6-mer frequency, TF over GST control). For the same sequence, the binding signal (ERG) was 1.21 fold enrichment (6-mer frequency, TF over GST control), the binding signal (ELF1) was 1.26 fold enrichment (6-mer frequency, TF over GST control) and the binding signal (EHF) was 1.17 fold enrichment (6-mer frequency, TF over GST control). The binding signal (SPI1) was 1.2 fold enrichment (6-mer frequency, TF over GST control), the binding signal (SPIB) was 1.16 fold enrichment (6-mer frequency, TF over GST control) and the binding signal (ELK3) was 1.18 fold enrichment (6-mer frequency, TF over GST control). The binding signal (FEV) was 1.14 fold enrichment (6-mer frequency, TF over GST control), the binding signal (ETV5) was 1.18 fold enrichment (6-mer frequency, TF over GST control) and the binding signal (SPIC) was 1.25 fold enrichment (6-mer frequency, TF over GST control). The binding signal (ELF4) was 1.38 fold enrichment (6-mer frequency, TF over GST control), the binding signal (ELK4) was 1.21 fold enrichment (6-mer frequency, TF over GST control) and the binding signal (ETV2) was 1.05 fold enrichment (6-mer frequency, TF over GST control). The binding signal (ELF3) was 1.12 fold enrichment (6-mer frequency, TF over GST control) and the binding signal (ETV1) was 1.22 fold enrichment (6-mer frequency, TF over GST control).
